A word on the viability: it is a read-out of living cells in per cent, often relative to untreated cells.

The structures appear in SMILES notation. About 5,100 (6%) of roughly 85,000 compounds were called active. This is one part of a sample in which actives are shown more often than they occur.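 Rule for the calls: active = viability at or below 40%; inactive = viability above 40%.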

For 101 compounds, viability results are on record in PubChem BioAssay AID598 (SRMLSC, 2007).

The experiment is described as follows: proliferation blockers of H69AR lung cancer cells, primary screen, cell-based, human, 86K library (AID 598).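 Note: multidrug resistant small cell line overexpressing MRP-1 efflux transporter; 100% = mean luminescence of untreated control wells.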 The settings on record: H69AR lung tumor viability, ATP luminescence, 72 h; at 10 µM; hits give low values.
For `COc1ccc(OC)c(-n2cc3c(=O)n(C)c(=O)n(C)c3c2)c1`, the viability is 29.6% (active).

For the compound `O=C(OC1CCOC1=O)c1ccc(-c2nc3ccccc3s2)s1` (stereo unspecified), the viability is 92.7% (inactive).

For `O=C1CC(C(F)(F)C(F)(F)C(F)(F)C(F)(F)F)=Nc2ccccc2N1`, the viability is 92.7% (inactive).

For the compound `CCOC(=O)C1C(=O)NCC1c1ccccc1` (stereo unspecified), the viability was 99.9% (inactive).

As for `Nc1ccc(Nc2ccccc2)cc1`, the viability is 15.3% (active).

For the compound `COc1ccc(CCn2c(-c3ccco3)nc3nc4ccccc4nc32)cc1OC`, the viability is 55.4% (inactive).

For the compound `COc1ccc(CC(=O)Nc2ccc(-c3nnc(-c4ccccc4)o3)cc2)cc1`, the viability is 58.1% (inactive).

For the compound `O=C(Nc1nnc(C2CC2)s1)c1ccccn1`, the viability was 81% (inactive).

`CCC(C)NC(=O)C1CCCN(C(=O)NC2CCCCC2)C1` (stereo unspecified): the viability is 94.6% (inactive).

With `CCOc1ccc(S(=O)(=O)Nc2ccc(S(=O)(=O)Nc3cc(OC)ccc3OC)cc2)cc1`, the viability was 74.9% (inactive).

Consider `CC(Cc1cccs1)NC(=O)NC1CCCCC1` (stereo unspecified), for which the viability was 87% (inactive).

As for `CN(Cc1ccccc1)C(=O)CCNC(=O)Cn1cnc2ccccc2c1=O`, the viability was 93.7% (inactive).

As for `Cn1c(=O)c2c(nc(N3CCCCCC3)n2CC(O)COc2ccc(Cl)cc2)n(C)c1=O` (stereo unspecified), the viability was 28.2% (active).

For `OCCCN1c2ccccc2Nc2nnc(-c3ccccc3)cc21`, the viability was 39.4% (active).

In the case of `CCN1CC=C2C(C#N)=C(N)C(C#N)(C#N)[C@H](c3ccoc3)[C@H]2C1`, the viability was 84.8% (inactive).

Take `Cc1noc(NS(=O)(=O)c2ccc(N/C=C/C(=O)c3ccccc3)cc2)c1C`: the viability was 76.1% (inactive).

Consider `COc1ccc(S(=O)(=O)NCc2ccc(C(=O)N(C)Cc3ccco3)cc2)cc1`, for which the viability is 76.5% (inactive).

As for `Cc1[nH][nH]c(=O)c1N=Nc1ccccc1`, the viability is 91.5% (inactive).

In the case of `COc1ccc(C2=NOC3(CC(=O)N(c4ccc(C)cc4)C3=O)C2)cc1` (stereo unspecified), the viability is 98.4% (inactive).

In the case of `Cc1cc(C)c2cc(CN(Cc3nnnn3Cc3ccc(F)cc3)C3CCCC3)c(=O)[nH]c2c1`, the viability was 64.6% (inactive).

`Cc1ccc(SCC(=O)Nc2ncc(C)s2)cc1`: the viability was 94.5% (inactive).

In the case of `O=C(CN1CCOCC1)Nc1cc(Cl)ccc1Cl`, the viability was 93.4% (inactive).

Consider `N=c1c2c(-c3ccccc3)c(-c3ccccc3)n(Cc3ccccc3)c2ncn1CCCO`, for which the viability is 0.82% (active).

Turning to `CC1=CC(C)(C)Nc2ccc(OC(=O)CN3C(=O)C4CCCCC4C3=O)cc21` (stereo unspecified), the viability is 0.5% (active).

As to `O=C(Cn1nc(C(F)(F)F)c2c1CCC2)NCc1ccc(F)cc1`, the viability was 104% (inactive).

Turning to `COc1ccc(NC(=O)C(CC(C)C)NS(=O)(=O)c2ccc3c(c2)CCN3C(C)=O)cc1OC` (stereo unspecified), the viability is 90.6% (inactive).

Consider `O=C(COc1cc(Cl)c(Cl)cc1Cl)NC(=O)NC1CCCC1`, for which the viability is 90.7% (inactive).

Take `CC(C)(C)N1CC(c2nc3ccccc3n2Cc2ccc(F)cc2)CC1=O` (stereo unspecified): the viability was 79.4% (inactive).

Consider `CC1CC2=C(CC1/C=N/NC(N)=S)C(C)(C)CCC2` (stereo unspecified), for which the viability was 2.3% (active).

As to `CC(C)(C)NC(=O)Cn1c(SCC(=O)Nc2nccs2)nc2ccccc21`, the viability is 92.5% (inactive).

Turning to `Clc1ccc(C2=CSC3=Nc4cccc5cccc(c45)N23)cc1`, the viability is 27.7% (active).

Regarding `CCCCOc1ccc(CSC(=N)N)cc1[N+](=O)[O-]`, the viability is 5.08% (active).

With `CN(C)c1ccc(CNC2C3CC4CC(C3)CC2C4)cc1` (stereo unspecified), the viability is 99.4% (inactive).

In the case of `CCOC(=O)C1=C(O)CSC1=Nc1cccc(Cl)c1`, the viability was 91.2% (inactive).

For the compound `CCOC(=O)c1ccccc1NS(=O)(=O)c1ccc(OC)cc1`, the viability is 18.2% (active).

In the case of `CCCCCOC(=O)c1ccc(N2C(=O)C3C4C=CC(C4)C3C2=O)cc1` (stereo unspecified), the viability is 95.1% (inactive).

Turning to `COc1cc(OC)nc(NC(=O)CCl)n1`, the viability is 98.7% (inactive).

Regarding `Cc1cc(N2CCN(S(=O)(=O)c3ccc(C)c(C)c3)CC2)c2ccccc2n1`, the viability is 66.8% (inactive).

Take `C=C(C)COc1ccc(-c2n[nH]c(C)c2-c2ccccc2)c(O)c1`: the viability was 95.5% (inactive).

In the case of `COc1ccc(N2CCN(C(=O)CCc3nc(-c4ccc(C)cc4)no3)CC2)cc1`, the viability is 98.4% (inactive).

For the compound `C=CCn1c(SCCOc2ccc(OC)cc2)nnc1C(NC(=O)c1ccc(OC)cc1)C(C)C` (stereo unspecified), the viability is 64% (inactive).

Turning to `O=C1N=C(N2CCCC2)S/C1=C\c1cccc(Br)c1`, the viability was 36.9% (active).

Consider `CCOc1ccc(N(CC(=O)OC)S(=O)(=O)c2c(C)noc2C)cc1`, for which the viability was 96.6% (inactive).

For `CCOc1ncccc1C(=O)OCc1cn2cc(Cl)ccc2n1`, the viability is 35.2% (active).

With `CC(C)c1cc(C(=O)O)n[nH]1`, the viability is 102% (inactive).

`COc1cc(-c2nc(-c3ccncc3)no2)cc(OC)c1OC`: the viability was 88.6% (inactive).

Regarding `CCCc1nc2ccccc2c(=O)n1NC(=O)c1c(O)c2ccccc2[nH]c1=O`, the viability was 86.6% (inactive).

`CCCc1[nH]nc2c1C(c1ccc(OC)c(Cn3nc(C)c(Br)c3C)c1)C(C#N)=C(N)O2` (stereo unspecified): the viability was 87.4% (inactive).

For `COc1ccc(C)cc1N(C)C(=O)c1coc(=O)c2ccccc12`, the viability was 94.7% (inactive).

On to `COc1ccc(C(=O)NC(=O)CSc2nnc(-c3ccco3)n2-c2ccccc2)cc1`, for which the viability is 95.2% (inactive).

For `Cc1cc(C)c2c(c1)cc(C)c1nnc(SCC(=O)Nc3cc(C)on3)n12`, the viability is 16.8% (active).

Regarding `CCOC(=O)Cc1csc(NC(=O)Nc2ccccc2)n1`, the viability was 96.7% (inactive).

For `O=C(CO/N=C/c1ccccc1O)NNC(=O)c1ccccc1Cl`, the viability is 102% (inactive).

As for `COc1ccc2c(c1)cc1n2CCN=C1NN`, the viability is 90.8% (inactive).

In the case of `CCOc1cc(/C=N/O)cc(Br)c1OC`, the viability was 90.5% (inactive).

In the case of `CC(C)NC(=O)C(=O)NCCN1CCN(S(=O)(=O)c2ccc(Cl)cc2)CC1`, the viability was 94.6% (inactive).

In the case of `CCOC(=O)N1CCN(C(=O)c2cc3c(-c4ccc(Cl)cc4)nn(C)c3s2)CC1`, the viability was 31.4% (active).

Consider `CCN1CCN(C(c2cccnc2)c2cc(Cl)c3cccnc3c2O)CC1` (stereo unspecified), for which the viability is 102% (inactive).

As to `COc1ccc(-c2nc3ccccc3n2CCC(C)C)cc1OC`, the viability is 28.8% (active).

Consider `CC1CCN(S(=O)(=O)c2ccc(S(=O)(=O)NCc3ccco3)cc2)CC1`, for which the viability is 75.4% (inactive).

Regarding `O=C(CC1(O)C(=O)N(CN2CCOCC2)c2ccccc21)c1ccccc1` (stereo unspecified), the viability is 79.9% (inactive).

Take `C=C1c2cc(CC)ccc2NC(=O)N1c1ccc(C)cc1`: the viability is 91.4% (inactive).

Regarding `Cc1ccc(-n2ncc3c2ncn2nc(-c4ccco4)nc32)c(C)c1`, the viability was 78.6% (inactive).

Take `CC1CCCN(C(C(=O)Nc2ccc(C(C)C)cc2)c2ccc3c(c2)OCO3)C1` (stereo unspecified): the viability is 59.6% (inactive).

Regarding `Clc1cccc(-c2nc3nc4ccccc4nc3n2Cc2ccco2)c1`, the viability was 34.4% (active).

With `COc1cccc(-c2nnc(NC(=O)c3ccc(S(=O)(=O)N(CC(C)C)CC(C)C)cc3)o2)c1`, the viability is 13.2% (active).

Turning to `CCn1c(COc2ccc(OC)cc2)nnc1SCC(=O)Nc1cc(OC)ccc1OC`, the viability was 71.4% (inactive).

As for `COc1ccc(C2(CNC(=O)C(c3ccccc3)c3ccccc3)CCOCC2)cc1OC`, the viability is 74.8% (inactive).

Regarding `COc1ccc(/C(O)=C2\C(=O)C(=O)N(Cc3ccco3)C2c2ccc(OC)cc2OC)cc1` (stereo unspecified), the viability is 97.1% (inactive).

With `O=C(Nc1ccc(Br)cc1)c1cccc(NC(=O)C2C3CC4OC(=O)C2C4C3)c1` (stereo unspecified), the viability is 79.9% (inactive).

Turning to `Cc1cccc(-n2c(O)c(C=Nc3ccccc3N)c(=O)[nH]c2=O)c1`, the viability is 10% (active).

In the case of `COc1ccccc1NC(=O)CSc1nc2sc(C)c(C)c2c(=O)n1Cc1ccco1`, the viability is 58.9% (inactive).

As to `CCOC(=O)c1c(NC(C)=O)sc2c(O)c(Br)ccc12`, the viability is 94.9% (inactive).

`Cc1ccc(NC(=O)Nc2ccc3oc(C)nc3c2)cc1`: the viability is 74.5% (inactive).

Consider `COc1cc(C(=O)N(Cc2ccc(N(C)C)cc2)C2CCS(=O)(=O)C2)cc(OC)c1OC` (stereo unspecified), for which the viability was 80.1% (inactive).

As to `COc1ccc(C2CC(=O)n3c(nc4ccccc43)S2)cc1OC` (stereo unspecified), the viability is 115% (inactive).

Take `CCC(=O)NC(Nc1nc2ccc(C)cc2s1)(C(=O)OC)C(F)(F)F` (stereo unspecified): the viability was 82.5% (inactive).

Consider `COC(=O)c1ccc(CSc2nnc(NC(C)C)s2)cc1`, for which the viability is 98.2% (inactive).

As for `COc1ccc(-n2c(C)nc3c(cnn3-c3ccccc3)c2=O)cc1`, the viability was 19.6% (active).

Regarding `COc1ccc(C2C(C(C)=O)=C(O)C(=O)N2Cc2cccnc2)cc1` (stereo unspecified), the viability was 99.2% (inactive).

Regarding `COC(=O)Cn1c2ccc(C)cc2c2nc(C)sc21`, the viability is 98.6% (inactive).

Regarding `Cc1ccc(S(=O)(=O)NCCSC(C)(C)C)cc1`, the viability is 106% (inactive).

For `CCn1c(SCC(=O)Nc2nc(C)cs2)nnc1C(C)NC(=O)c1ccccc1` (stereo unspecified), the viability was 88.1% (inactive).

On to `Cc1c(C=O)c2ccccn2c1C(=O)c1ccncc1`, for which the viability is 87.6% (inactive).

As to `COC(=O)c1ccccc1NC(=O)CN(Cc1ccc(Cl)cc1)S(C)(=O)=O`, the viability is 60.9% (inactive).

On to `Cc1ccc(OC(=O)c2cc3ccccc3o2)cc1`, for which the viability is 104% (inactive).

Consider `COC(=O)c1ccccc1NC(=O)Cc1ccccc1OC`, for which the viability was 94.2% (inactive).

Consider `CCCNC(=O)c1ccc(Cl)c(Cl)c1`, for which the viability is 96% (inactive).

Consider `O=C(CN1CCCCCC1)N1c2ccccc2Sc2ccc(C(F)(F)F)cc21`, for which the viability is 36.8% (active).

`COc1cc(OC)c(-n2c(C)cc(C=O)c2C)cc1Cl`: the viability is 104% (inactive).

With `Cc1ccc2c(c1)N(CC(=O)N(Cc1ccccn1)Cc1ccco1)C(=O)C(C(C)C)O2` (stereo unspecified), the viability was 35% (active).

With `O=C(Nc1ccc(Cl)cn1)Nc1cccs1`, the viability was 98.4% (inactive).

As for `Cc1ccccc1-c1nnc(SCC(=O)NCc2ccc3c(c2)OCO3)n1C`, the viability was 91.1% (inactive).

As for `CCCn1c(C(O)c2cc(OC)ccc2OC)nc2ccccc21` (stereo unspecified), the viability is 95.3% (inactive).

Turning to `CCC(C(=O)NCc1ccc(OC)cc1)n1nc(C)n2c(cc3occc32)c1=O` (stereo unspecified), the viability was 80.3% (inactive).

Regarding `Cc1ccc(OCC(=O)Nc2ccc(-c3nnc(-c4ccco4)o3)cc2)cc1`, the viability was 90.5% (inactive).

Consider `CC(C)(C)c1ccc(C(=O)NCC(=O)OCN2C(=O)c3ccccc3C2=O)cc1`, for which the viability was 104% (inactive).

In the case of `CCn1c(=O)cc(O)c2ccccc21`, the viability is 83.1% (inactive).

As for `Cc1cccc(-n2ncc3c(N4CCc5ccccc54)ncnc32)c1`, the viability is 33.3% (active).

Turning to `COC(=O)c1oc2ccc(Br)cc2c1NC(C)=O`, the viability was 95% (inactive).

Take `CCC(c1nnnn1Cc1ccco1)N(Cc1cc2cc(OC)ccc2[nH]c1=O)C1CCCCC1` (stereo unspecified): the viability is 76.8% (inactive).
